The structures appear in SMILES notation. For some of these results: Results with a measured potency or affinity are listed apart.

From ChEMBL document CHEMBL3988442, “University of Dundee, Small-Polar-MMV Screening Library” (2021) come the findings set out here.

Parameters in all cases: scale not given: direction of the effect not stated beside the values
Test [1] concerns the target Protein translocase subunit SecA (Escherichia coli (strain K12)) (UniProt P10408). Nature of the test: Assay to Identify E. coli SecA ATPase Inhibitors. Type of test: functional. The following applies: 30 µM.
Test [2] deals with T1, Ubiquitin-activating enzyme e1, putative (Leishmania donovani (strain BPK282A1)) (UniProt E9BSI1).
T1 sequence (whole entry): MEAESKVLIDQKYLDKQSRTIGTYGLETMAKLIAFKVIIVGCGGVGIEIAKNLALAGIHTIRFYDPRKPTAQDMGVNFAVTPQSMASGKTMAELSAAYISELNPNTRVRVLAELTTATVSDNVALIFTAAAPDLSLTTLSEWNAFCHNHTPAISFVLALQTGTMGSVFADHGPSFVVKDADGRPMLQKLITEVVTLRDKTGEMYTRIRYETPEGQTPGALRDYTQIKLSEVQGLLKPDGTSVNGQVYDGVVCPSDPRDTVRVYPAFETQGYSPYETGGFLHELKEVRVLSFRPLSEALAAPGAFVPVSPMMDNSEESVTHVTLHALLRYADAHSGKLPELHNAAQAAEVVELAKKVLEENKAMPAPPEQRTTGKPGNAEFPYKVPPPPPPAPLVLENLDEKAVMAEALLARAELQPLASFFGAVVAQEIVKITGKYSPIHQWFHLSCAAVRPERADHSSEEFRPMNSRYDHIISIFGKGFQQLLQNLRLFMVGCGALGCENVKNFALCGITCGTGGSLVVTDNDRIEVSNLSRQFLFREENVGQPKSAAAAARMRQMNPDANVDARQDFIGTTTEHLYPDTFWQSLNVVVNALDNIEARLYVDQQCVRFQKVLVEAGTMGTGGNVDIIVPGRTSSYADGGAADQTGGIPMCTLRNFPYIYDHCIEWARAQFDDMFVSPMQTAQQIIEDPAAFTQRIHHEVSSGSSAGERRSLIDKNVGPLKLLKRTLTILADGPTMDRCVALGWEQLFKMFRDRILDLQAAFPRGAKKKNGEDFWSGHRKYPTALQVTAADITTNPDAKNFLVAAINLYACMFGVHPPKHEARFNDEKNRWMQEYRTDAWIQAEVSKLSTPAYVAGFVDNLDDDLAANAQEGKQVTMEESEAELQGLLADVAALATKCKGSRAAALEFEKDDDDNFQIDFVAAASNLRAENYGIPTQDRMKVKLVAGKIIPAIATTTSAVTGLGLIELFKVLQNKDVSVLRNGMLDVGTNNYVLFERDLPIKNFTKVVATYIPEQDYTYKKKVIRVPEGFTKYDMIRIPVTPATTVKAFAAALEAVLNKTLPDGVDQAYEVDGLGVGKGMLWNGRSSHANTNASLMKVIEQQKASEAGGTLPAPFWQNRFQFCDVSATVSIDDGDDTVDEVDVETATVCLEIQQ
Nature of the test: Leishmania donovani Ubiquitin Activating Enzyme (LdE1). Type of test: functional. The note with it: 30 µM.

In test [3] the target is AMP-activated protein kinase, AMPK (Homo sapiens) (UniProt P54646+O43741+P54619+Q9UGJ0+Q9Y478+Q13131+Q9UGI9). Nature of the test: AMP-dependent Kinase enzyme assay. An in vitro enzyme assay that detects ADP turnover that is directly proportional to AMPK activity. This uses naive AMPK that is activated during the assay with MK-8722. Format: functional. The note with it: 30 µM.

Test [4] addresses Sialic acid-binding Ig-like lectin 9 (Homo sapiens) (UniProt Q9Y336). Nature of the test: Hs-Siglec9 ALPHAscreen SOP 20170721. The following applies: 10 µM.
For another test, the system named is Trypanosoma cruzi. In words: Trypanosoma cruzi phosphomannomutase and mannose-1-phosphate guanylyltransferase assay. Format: functional. The following applies: 10 µM.
Test [5] concerns the target T2, Arginase-2, mitochondrial (Homo sapiens) (UniProt P78540).
T2 sequence (whole entry): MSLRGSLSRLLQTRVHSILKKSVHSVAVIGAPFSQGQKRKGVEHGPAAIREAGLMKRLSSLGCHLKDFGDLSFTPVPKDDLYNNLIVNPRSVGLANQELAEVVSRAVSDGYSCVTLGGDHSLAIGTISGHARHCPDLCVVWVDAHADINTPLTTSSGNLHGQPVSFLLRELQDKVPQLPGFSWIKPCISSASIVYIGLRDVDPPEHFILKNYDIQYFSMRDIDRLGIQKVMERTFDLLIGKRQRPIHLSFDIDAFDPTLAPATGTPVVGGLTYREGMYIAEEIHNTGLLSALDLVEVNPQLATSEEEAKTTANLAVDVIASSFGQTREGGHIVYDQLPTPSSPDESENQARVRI
Nature of the test: in vitro enzyme assay to detect the production of urea directly proportional to the activity of Arginase II. Further: in the data most compounds retested in dose-response had high values. Type of test: functional. The following applies: 33.3 µM.

Test [6] deals with T3, Proteasome subunit beta (Trypanosoma cruzi) (UniProt O96673).
T3 sequence (whole entry): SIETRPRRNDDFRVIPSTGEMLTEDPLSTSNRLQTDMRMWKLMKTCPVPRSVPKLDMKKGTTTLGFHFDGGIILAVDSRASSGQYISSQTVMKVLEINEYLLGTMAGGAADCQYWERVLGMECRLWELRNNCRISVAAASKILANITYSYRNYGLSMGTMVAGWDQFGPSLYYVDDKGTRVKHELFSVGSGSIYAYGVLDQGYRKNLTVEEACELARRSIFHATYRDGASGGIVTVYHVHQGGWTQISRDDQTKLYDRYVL
Nature of the test: Trypanosoma cruzi proteasome chymotrypsin-like activity (TcProtChymo) assay. Further: in the data most compounds retested in dose-response had high values. Format: functional. The following applies: 9.37 µM.

The species named for the next test is Homo sapiens. Nature of the test: To identify inhibition of the IFN signalling (Jak-Stat) pathway via expression of an eGFP reporter gene under the control of an IFN-stimulated response element (ISRE) containing MxA promoter. Format: functional. The note with it: 30 µM.
Test [7] deals with T4, Tyrosyl-tRNA synthetase, putative (Trypanosoma cruzi (strain CL Brener)) (UniProt Q4DSP6).
T4 sequence (whole entry): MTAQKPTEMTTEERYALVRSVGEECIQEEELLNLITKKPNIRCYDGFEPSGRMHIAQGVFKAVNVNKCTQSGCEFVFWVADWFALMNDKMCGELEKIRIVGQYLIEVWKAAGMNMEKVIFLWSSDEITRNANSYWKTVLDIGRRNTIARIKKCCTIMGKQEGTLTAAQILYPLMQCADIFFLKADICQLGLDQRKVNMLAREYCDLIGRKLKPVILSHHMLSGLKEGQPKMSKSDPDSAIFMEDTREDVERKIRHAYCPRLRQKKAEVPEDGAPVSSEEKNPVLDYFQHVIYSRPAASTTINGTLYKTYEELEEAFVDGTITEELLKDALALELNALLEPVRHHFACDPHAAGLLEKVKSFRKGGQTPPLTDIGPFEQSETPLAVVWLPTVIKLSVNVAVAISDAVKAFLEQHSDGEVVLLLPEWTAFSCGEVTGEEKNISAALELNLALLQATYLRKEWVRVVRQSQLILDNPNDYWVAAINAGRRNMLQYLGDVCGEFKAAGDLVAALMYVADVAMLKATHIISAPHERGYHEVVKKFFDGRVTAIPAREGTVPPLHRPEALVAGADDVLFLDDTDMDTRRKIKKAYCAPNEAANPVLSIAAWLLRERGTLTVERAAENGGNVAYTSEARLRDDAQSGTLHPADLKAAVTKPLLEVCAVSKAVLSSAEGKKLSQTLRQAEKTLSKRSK
Nature of the test: Trypanosoma cruzi tyrosyl tRNA synthetase (TcYRS) _High Tyrosine SOP. Further: in the data most compounds retested in dose-response had high values. Format: functional. The following applies: 30 µM.

The target of test [8] is T4, Tyrosyl-tRNA synthetase, putative (Trypanosoma cruzi (strain CL Brener)). Nature of the test: Trypanosoma cruzi tyrosyl tRNA synthetase (TcYRS) SOP. Format: functional. The note with it: 30 µM.
In test [9] the target is Chromo domain-containing protein 1 (Saccharomyces cerevisiae (strain ATCC 204508 / S288c) (Baker's yeast)) (UniProt P32657). Nature of the test: ScCHD-1 Enzyme Inhibition Assay. Further: in the data most compounds retested in dose-response had high values. Format: functional. The note with it: 30 µM.
Chromo domain-containing protein 1 (Saccharomyces cerevisiae (strain ATCC 204508 / S288c) (Baker's yeast)), sequence (P32657 whole entry, the tested form may be a part): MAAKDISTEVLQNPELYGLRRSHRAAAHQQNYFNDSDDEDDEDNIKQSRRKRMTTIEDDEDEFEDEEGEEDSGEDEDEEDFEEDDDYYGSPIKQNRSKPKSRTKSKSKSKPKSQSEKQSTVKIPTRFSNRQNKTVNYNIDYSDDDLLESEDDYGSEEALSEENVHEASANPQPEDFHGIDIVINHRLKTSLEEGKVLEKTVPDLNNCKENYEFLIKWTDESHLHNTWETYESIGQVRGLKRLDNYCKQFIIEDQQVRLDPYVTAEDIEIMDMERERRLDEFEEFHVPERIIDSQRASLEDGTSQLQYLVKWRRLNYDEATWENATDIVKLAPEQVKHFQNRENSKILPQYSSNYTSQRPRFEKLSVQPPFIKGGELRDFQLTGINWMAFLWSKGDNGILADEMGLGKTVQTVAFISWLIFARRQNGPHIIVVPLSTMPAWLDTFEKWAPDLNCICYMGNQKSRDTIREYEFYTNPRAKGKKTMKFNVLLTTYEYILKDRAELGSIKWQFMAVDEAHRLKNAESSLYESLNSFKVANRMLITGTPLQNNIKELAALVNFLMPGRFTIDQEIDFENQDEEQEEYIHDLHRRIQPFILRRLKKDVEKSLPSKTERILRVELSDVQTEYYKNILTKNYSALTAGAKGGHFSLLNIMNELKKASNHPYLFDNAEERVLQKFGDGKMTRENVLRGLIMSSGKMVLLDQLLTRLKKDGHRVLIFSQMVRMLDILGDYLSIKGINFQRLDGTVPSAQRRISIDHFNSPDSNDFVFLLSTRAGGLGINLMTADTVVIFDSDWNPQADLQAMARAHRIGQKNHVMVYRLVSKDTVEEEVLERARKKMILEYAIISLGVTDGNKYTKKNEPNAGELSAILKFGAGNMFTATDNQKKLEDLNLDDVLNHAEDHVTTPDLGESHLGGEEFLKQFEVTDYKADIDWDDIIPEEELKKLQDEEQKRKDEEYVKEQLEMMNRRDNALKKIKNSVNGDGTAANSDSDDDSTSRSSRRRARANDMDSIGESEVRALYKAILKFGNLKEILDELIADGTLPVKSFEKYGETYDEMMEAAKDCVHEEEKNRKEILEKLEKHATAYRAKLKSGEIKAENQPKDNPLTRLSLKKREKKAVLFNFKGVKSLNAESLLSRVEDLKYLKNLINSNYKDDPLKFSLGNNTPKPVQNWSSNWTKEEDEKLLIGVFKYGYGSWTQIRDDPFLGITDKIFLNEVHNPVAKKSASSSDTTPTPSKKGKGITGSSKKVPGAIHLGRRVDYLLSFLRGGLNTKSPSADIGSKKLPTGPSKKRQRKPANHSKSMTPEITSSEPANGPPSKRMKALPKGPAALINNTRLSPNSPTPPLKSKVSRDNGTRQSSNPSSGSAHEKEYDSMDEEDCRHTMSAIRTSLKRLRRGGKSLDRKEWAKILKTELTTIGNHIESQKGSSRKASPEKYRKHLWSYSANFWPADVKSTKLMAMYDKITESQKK

Sialic acid-binding Ig-like lectin 9 (Homo sapiens), sequence (Q9Y336 whole entry): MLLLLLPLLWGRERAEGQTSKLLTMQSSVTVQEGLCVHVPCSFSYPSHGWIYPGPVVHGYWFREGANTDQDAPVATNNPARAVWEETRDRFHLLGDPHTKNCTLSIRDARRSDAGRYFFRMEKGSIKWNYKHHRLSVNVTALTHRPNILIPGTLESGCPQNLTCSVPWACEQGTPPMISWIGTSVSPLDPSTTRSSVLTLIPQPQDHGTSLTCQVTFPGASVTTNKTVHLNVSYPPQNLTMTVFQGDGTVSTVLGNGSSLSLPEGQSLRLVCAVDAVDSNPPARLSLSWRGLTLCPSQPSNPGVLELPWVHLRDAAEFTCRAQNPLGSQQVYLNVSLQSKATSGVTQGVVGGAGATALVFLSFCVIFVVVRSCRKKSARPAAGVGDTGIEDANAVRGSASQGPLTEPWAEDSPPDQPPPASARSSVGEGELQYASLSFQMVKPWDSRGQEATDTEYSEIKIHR
Protein translocase subunit SecA (Escherichia coli (strain K12)), sequence (P10408 whole entry): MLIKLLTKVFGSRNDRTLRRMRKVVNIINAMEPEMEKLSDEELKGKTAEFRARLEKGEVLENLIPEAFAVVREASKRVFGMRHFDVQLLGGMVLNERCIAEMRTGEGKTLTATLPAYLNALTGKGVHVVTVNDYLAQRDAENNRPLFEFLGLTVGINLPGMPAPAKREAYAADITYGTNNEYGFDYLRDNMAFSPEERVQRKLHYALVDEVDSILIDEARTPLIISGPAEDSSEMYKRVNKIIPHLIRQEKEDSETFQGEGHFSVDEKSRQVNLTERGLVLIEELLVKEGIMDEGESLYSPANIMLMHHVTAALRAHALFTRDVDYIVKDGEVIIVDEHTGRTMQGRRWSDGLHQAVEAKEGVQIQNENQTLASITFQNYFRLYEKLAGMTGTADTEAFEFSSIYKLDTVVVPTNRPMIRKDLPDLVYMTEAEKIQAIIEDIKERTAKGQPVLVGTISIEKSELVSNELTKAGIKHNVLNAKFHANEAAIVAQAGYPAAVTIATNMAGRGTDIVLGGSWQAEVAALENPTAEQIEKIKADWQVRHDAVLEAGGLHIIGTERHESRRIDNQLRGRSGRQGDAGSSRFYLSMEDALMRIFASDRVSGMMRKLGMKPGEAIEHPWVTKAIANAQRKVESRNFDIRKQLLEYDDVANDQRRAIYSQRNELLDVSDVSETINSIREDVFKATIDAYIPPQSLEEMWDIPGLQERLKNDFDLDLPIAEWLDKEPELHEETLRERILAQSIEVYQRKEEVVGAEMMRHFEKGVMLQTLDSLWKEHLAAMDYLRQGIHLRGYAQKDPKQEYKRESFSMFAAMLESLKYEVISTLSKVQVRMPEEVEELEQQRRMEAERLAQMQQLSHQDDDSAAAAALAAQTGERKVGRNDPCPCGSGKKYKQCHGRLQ

As for `CNC(=O)[C@@]12CCO[C@@H]1CCN(S(=O)(=O)c1cccnc1)C2`, the Percent Effect in test [1] is -5.53%; in [2], 10.8%; in [3] it was 0.489%; in [4], -1.11%; with Trypanosoma cruzi it was 4.99%; in test [5], -3.5%. The Percent Effect in test [6] was 9.96%; in the test listed under Homo sapiens it was 4.96%; in test [7] it was 5.41%; in [8], 12.8%; in [9], 0.201%.

For `COc1ccc(CN2CC[C@H](NC(C)=O)[C@@H](O)CC2)c(OC)c1`, the Percent Effect in test [1] was -4.21%; in [2] it was 4.05%; in test [3], 9.24%; in test [4], 3.43%; in the test with Trypanosoma cruzi, 2.77%; in test [5], -2.55%. Also, the Percent Effect in [6] is 13.6%; in the test listed under Homo sapiens it was 13%; in test [7] it was -1.07%; in [8] it was 1.3%; in [9], -12.5%.

Consider `CCC(O)CN1CCN(C(=O)c2cccn2Cc2cccs2)CC1` (stereo unspecified), for which the Percent Effect in [1] is -3.15%; in test [2], 5.06%; in [3], 1.52%; in [4], 11.3%; in the test on Trypanosoma cruzi, -2.17%; in [5], 0.38%. Further, the Percent Effect in [6] was -3.03%; in the test listed under Homo sapiens, 5.7%; in test [7], 4.43%; in test [8], 11.4%; in test [9], -5.26%.

`CC(=O)Nc1nc(C(=O)N2CCCC(c3cc(C)[nH]n3)C2)cs1` (stereo unspecified): the Percent Effect in test [1] is -6.81%; in test [2] it was -28.9%; in test [3], -1.06%; in [4], 8.53%; with Trypanosoma cruzi, 6.63%; in test [5] it was 0.36%. For the same molecule, the Percent Effect was determined as 2.28% in test [6]; 2.32% in the test filed under Homo sapiens; 4.43% in [7]; 11.1% in test [8]; 0.638% in test [9].

Take `c1ncc(Nc2nccc(C3CCCCN3CC3CCCCC3)n2)cn1` (stereo unspecified): the Percent Effect in [1] was -4.71%; in test [2], 13.3%; in [3] it was 10.8%; in test [4] it was -4.81%; with Trypanosoma cruzi, -0.591%; in [5], 3.5%. Further, the Percent Effect is 10.5% in test [6]; 21.9% in the test listed under Homo sapiens; 2.13% in test [7]; 11.5% in test [8]; -6.48% in [9].

For the molecule `COc1ccc(CN2C[C@@H](OCc3csc(C)n3)[C@H]3COC[C@H]32)cc1`, the Percent Effect in [1] was -4.6%; in [2], 2.74%; in test [3] it was -10.5%; in [4], 0.865%; in the test with Trypanosoma cruzi it was -2.78%; in test [5], -0.399%. In addition, the Percent Effect in test [6] is 2.65%; in the test filed under Homo sapiens, -6.15%; in test [7], 2.08%; in test [8], 8.64%; in [9], -3.52%.

As for `COCCN1C(=O)[C@]2(CC[C@@H]3CN(C(=O)NCC(C)C)C[C@@H]32)N=C1C`, the Percent Effect was 1.47% in test [1]; 5.33% in [2]; -2.77% in [3]; -5% in [4]; 5.41% with Trypanosoma cruzi; -49.3% in [5]. Moreover, the Percent Effect in [6] was 5.3%; in the test listed under Homo sapiens, -20.3%; in test [7], 1.04%; in test [8], 0%; in test [9] it was -4.55%.

As for `Cc1nn(C)c(C)c1C1CCCN1Cc1nc(-c2ccco2)no1` (stereo unspecified), the Percent Effect in test [1] is -1.05%; in [2] it was 10.8%; in test [3], -11.3%; in [4] it was 7.16%; in the test with Trypanosoma cruzi it was 4.18%; in test [5], -2.03%. Also, the Percent Effect was 3.23% in [6]; 26.2% in the test filed under Homo sapiens; 10.9% in test [7]; 23.2% in [8]; -7.01% in test [9].

In the case of `CN(Cc1ccc2c(c1)OCCO2)C(=O)NCCc1cnn(C)c1`, the Percent Effect in test [1] is -2.93%; in test [2], 18.9%; in [3] it was -2.51%; in test [4], 14.3%; with Trypanosoma cruzi, -10.3%; in test [5], 0.554%. Besides, the Percent Effect was 14.5% in test [6]; 18% in the test listed under Homo sapiens; 2.97% in test [7]; -1.22% in [8]; -6.78% in [9].

With `O=C(c1cccnc1)N1CCCC2(CCN(c3ccsc3)C2=O)C1` (stereo unspecified), the Percent Effect was -2.21% in test [1]; 10.4% in test [2]; 15.5% in test [3]; -9.57% in test [4]; -8.19% with Trypanosoma cruzi; 11% in test [5]. Besides, the Percent Effect in test [6] was 20.9%; in the test filed under Homo sapiens it was 9.28%; in test [7] it was -7.41%; in test [8] it was 1.28%; in [9] it was -9.17%.

Turning to `CCNC(=O)c1ccc2c(c1)nc1n2CCN(Cc2ccco2)C1`, the Percent Effect was -1.58% in test [1]; 2.63% in test [2]; 10.5% in [3]; 1.2% in [4]; -0.0974% with Trypanosoma cruzi; -4.73% in test [5]. Also, the Percent Effect was 13.7% in test [6]; 8.32% in the test listed under Homo sapiens; 0% in test [7]; 0% in test [8]; -5.62% in test [9].
